Inconclusive results are not listed. A number with no mark means an inactive call. Activity calls are given as the source filed them. Calls come from the whole dose curve; as a rule, active = well fitted cell-killing curve with a large enough effect; inconclusive = small, poorly fitted or top-dose-only effect; inactive = flat fitted curve, though single readings scatter.
experiment: qHTS of pediatric cancer cell lines to identify multiple opportunities for drug repurposing: Confirmatory screen for SK-N-SH cells (AID 1347129); conditions: SK-N-SH neuroblastoma cell viability; series mostly up to 46.1 µM; activity change, negative = cytotoxic: at the top concentration;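 note: cells exposed to compound for 48 h before viability read; nearly all actives have a fitted effect of over 60% in size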
Description: Drug repurposing or repositioning has been offered as a strategy for drug development in oncology programs. This approach has special potential for childhood cancers and other rare or orphan diseases, where the expected return on new drug development has been a disincentive to pharmaceuticals.
In this project we exploit the poly-pharmacology of drugs to discover new indications via phenotypic screening of a panel of 19 well-characterized cell lines derived from solid tumors seen in children and adolescents. The goal is to identify approved drugs with previously unrecognized anticancer properties that has the potential to reveal new mechanisms and biological processes involved in carcinogenesis or drug resistance. We employed a titration-based paradigm (quantitative high-throughput screening or qHTS), where all compounds were tested at multiple concentrations for their effect on cell viability. Concentration-response curves (CRCs) were derived directly from the primary screen, and both potency and efficacy values were used to identify compounds with robust bioactivity profiles. We screened the NIH Chemical Genomics Center (NCGC) Pharmaceutical Collection (NPC) and Mechanism Interrogation Plate (MIPE) small molecule collections of approved and investigational compounds against these cell lines; and measured metabolically active cells after 48 hours of compound treatment as a proxy for cell viability.
Assay Submitter: Nathalia J. Martinez, National Center for Advancing Translational Sciences, National Institutes of Health, Rockville, MD, USA; email: natalia.martinez@nih.gov
[1] Shen, M et al. Quantitative high-throughput phenotypic screening of pediatric cancer cell lines identifies multiple opportunities for drug repurposing. Oncotarget 2017 Dec 19;9(4):4758-4772. PMID 29435139.
The cells were obtained from University of North Carolina (UNC), Pediatric Preclinical Testing Program (PPT), and Coriell Institute (CI).
qHTS cell viability assay:
Cells were assayed in growth media at a density of 500-1,000 cells/well. Five microliters of cells were dispensed into 1,536-well, white, solid-bottom, TC-treated plates (Greiner Bio One) using a multidrop dispenser and incubated at 37 degrees C, 5% CO2, under a humidified atmosphere for 5 hours. Twenty-three nanoliters of compounds and controls (neutral control DMSO or positive control bortezomib at final concentration of 2.3 µM) were subsequently transferred by Kalypsys pintool. For primary screens, the MIPE collection was tested at 11-point dilutions (final concentrations range from 0.78 nM to 46 µM) and the NPC collection at 8-point dilutions (final concentrations range from 0.59 nM to 46 µM). Compounds tested in follow-up screens were assayed at 11-point dilutions. Cells were incubated for 48 hours, followed by addition of 3 µL of CellTiter-Glo (Promega). After a 15 min incubation at room temperature, samples were analyzed for luminescence intensity using a ViewLux High-throughput CCD imager equipped with clear filters.
Potency is the fitted concentration of half-maximal effect.

| Compound | activity change, negative = cytotoxic | Potency |
| --- | --- | --- |
| CC1CCc2c(N3CCC(O)CC3)c(F)cc3c(=O)c(C(=O)O)cn1c23 (centres undefined) | -0.97% |  |
| CCN(CC)CCOc1ccc2c(c1)C(=O)c1cc(OCCN(CC)CC)ccc1-2 |  | 18.7 µM (active) |
| CCCCCCCCCCC[C@@H](C[C@@H]1OC(=O)[C@H]1CCCCCC)OC(=O)[C@H](CC(C)C)NC=O | -0.86% |  |
| C[C@H]1O[C@@H](O[C@H]2CC[C@@]3(C)[C@H](CC[C@@H]4[C@@H]3C[C@@H](O)[C@]3(C)[C@@H](C5=CC(=O)OC5)CC[C@]43O)C2)C[C@H](O)[C@@H]1O[C@H]1C[C@H](O)[C@H](O[C@H]2C[C@H](O)[C@H](O[C@@H]3O[C@H](CO)[C@@H](O)[C@H](O)[C@H]3O)[C@@H](C)O2)[C@@H](C)O1 |  | 0.332 µM (active) |
| NC(N)=NN=C(/C=C/c1ccc([N+](=O)[O-])o1)/C=C/c1ccc([N+](=O)[O-])o1 |  | 2.35 µM (active) |
| CCN[C@@H]1C[C@H](N)[C@@H](OC2OC(CN)=CCC2N)[C@H](O)[C@H]1O[C@H]1OC[C@](C)(O)[C@H](NC)[C@H]1O (some centres undefined) | 6.98% [at 0.558 µM] |  |
| CCCCCCCCCCCCOCCOCCOCCOCCOCCOCCOCCOCCOCCO | 4.03% |  |
| C[C@@]12C(=O)OC(=O)[C@]1(C)C1CCC2O1 | 4.61% |  |
| C=C[C@@]1(C)CC(=O)[C@]2(O)[C@@]3(C)[C@@H](O)CCC(C)(C)[C@@H]3[C@H](O)[C@H](OC(C)=O)[C@@]2(C)O1 | -11.5% |  |
| CN(C)C(=O)Nc1ccc(Cl)c(Cl)c1 | -7.56% |  |
| COc1ccc(C(=O)c2ccccc2)c(O)c1 | -5.23% |  |
| O=[N+]([O-])c1ccc(/C=N\O)o1 | -3.02% |  |
| O=C(Oc1cccc2cccnc12)c1ccccc1 | -5.92% |  |
| CCN1/C(=C/C=C/c2sc3ccccc3[n+]2CC)Sc2ccccc21 |  | 2.29 µM (active) |
